Data taken from paper PMC5540273 (PLoS ONE, 2017).

Tests used:
Conditions in all cases: concentration: 1 μM, replicates: in singlicate; n = 1
CSF1R = system: CSF1R
CSK = system: CSK
CSNK1A1L = system: CSNK1A1L
CSNK1A1 = system: CSNK1A1
CSNK1D = system: CSNK1D
CSNK1E = system: CSNK1E
CSNK1G1 = system: CSNK1G1
CSNK1G2 = system: CSNK1G2
CSNK1G3 = system: CSNK1G3
CSNK2A1 = system: CSNK2A1
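Further: KINOMEscan kinase panel screen.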

Row | Compound | %Inh (CSF1R) | %Inh (CSK) | %Inh (CSNK1A1L) | %Inh (CSNK1A1) | %Inh (CSNK1D) | %Inh (CSNK1E) | %Inh (CSNK1G1) | %Inh (CSNK1G2) | %Inh (CSNK1G3) | %Inh (CSNK2A1)
1 | Cc1nn2c(=O)cc(N3CCOCC3)nc2n1Cc1cccc(Cl)c1Cl [GSK2342769] | 13% | 0% | 22% | 0% | 4% | 22% | 0% | 0% | 9% | 16%
2 | COc1cccc(C2=C(Nc3cccc(C(=O)O)c3)C(=O)NC2=O)c1 [SB-390770] | 0% | 0% | 12% | 0% | 0% | 2% | 2% | 0% | 7% | 7%
3 | O=C(NCCNc1ccnc(Nc2ccc(F)cc2)n1)Nc1ccc2c(c1)OCO2 [GSK1379882] | 18% | 2% | 0% | 0% | 2% | 42% | 3% | 0% | 22% | 3%
4 | CC(C)(C)c1ccc(C(=O)Nc2cn3cc(-c4ccccc4)ccc3n2)cc1 | 0% | 0% | 0% | 0% | 0% | 28% | 0% | 8% | 20% | 15%
5 | COc1cc2ncn(-c3cc(OCc4ccncc4)c(C(N)=O)s3)c2cc1OC [GSK336313] | 15% | 0% | 2% | 0% | 8% | 29% | 0% | 0% | 30% | 2%
6 | COC(=O)c1c(-c2ccccc2)c2cc(C)ccc2c(=O)n1Cc1ccccc1 | 17% | 0% | 0% | 0% | 0% | 0% | 0% | 5% | 0% | 0%
7 | COc1ccc(-c2coc3ccc(-c4nnc(SCc5cccc(C#N)c5)o4)cc23)cc1 | 2% | 20% | 7% | 10% | 0% | 5% | 11% | 0% | 8% | 3%
8 | O=C(Nc1ccc2c(c1)OCO2)NC1CCN(c2ccnc(NCc3ccc(F)cc3)n2)CC1 [GSK1379859] | 0% | 0% | 15% | 0% | 0% | 36% | 0% | 0% | 20% | 0%
9 | O=C(Nc1n[nH]c2cc(-c3ccccc3F)ccc12)C1CC1 [SB-733371] | 0% | 0% | 15% | 0% | 0% | 14% | 0% | 0% | 10% | 3%
10 | CCCC(=O)Nc1n[nH]c2ncc(-c3cccc4ccccc34)cc12 [SB-642057] | 26% | 0% | 2% | 0% | 37% | 19% | 4% | 0% | 1% | 0%
11 | Cl.NS(=O)(=O)c1cccc(Nc2cc(-c3ccc(F)cc3)n[nH]2)c1 [GW824645] | 9% | 0% | 0% | 3% | 0% | 19% | 3% | 0% | 0% | 0%
12 | Nc1nccc2scc(-c3ccc4c(c3)CCN4C(=O)Cc3ccccc3)c12 [GSK2576924] | 78% | 0% | 0% | 0% | 13% | 6% | 7% | 0% | 26% | 5%
13 | Cc1c(Cn2c(C)nn3c(=O)cc(N4CCO[C@H](C)C4)nc23)cccc1C(F)(F)F [GSK2373690] | 51% | 0% | 2% | 23% | 25% | 20% | 67% | 0% | 21% | 0%
14 | Cc1ccc(-c2ccc3c(ccc4sc5c(c43)NC[C@@H](C)N=C5N(C)C)n2)cn1 | 0% | 0% | 0% | 6% | 0% | 0% | 0% | 0% | 1% | 0%
15 | COc1cc(OC)cc(-c2cc3cnc(N)nc3nc2NC(=O)NC(C)(C)C)c1 | 73% | 0% | 0% | 36% | 0% | 0% | 0% | 0% | 32% | 0%
16 | Cc1ccc(Oc2ccc(Nc3ncnc4cc[nH]c34)cc2C)cn1 | 5% | 20% | 11% | 8% | 0% | 0% | 12% | 13% | 0% | 32%
17 | CCc1ccc(-c2ccc3c(c2)-c2nn(C)cc2S(=O)(=O)N3C)cc1 | 0% | 2% | 0% | 2% | 0% | 0% | 0% | 7% | 0% | 0%
